Laboratory results published in paper PMC10943123.

Assays:
[1] = biological target: Nuclear cap-binding protein subunit 1 (UniProt Q09161); experiment: cross-linking mass spectrometry
[2] = biological target: Cell division cycle 5-like protein (UniProt Q99459); experiment: cross-link between two proteins; cross-linking mass spectrometry
[3] = biological target: Pre-mRNA-processing-splicing factor 8 (UniProt Q6P2Q9); experiment: as above
[4] = biological target: Small nuclear ribonucleoprotein-associated proteins B and B' (UniProt P14678); experiment: as above
[5] = biological target: Splicing factor 3A subunit 2 (UniProt Q15428); experiment: as above
Sequence of Splicing factor 3A subunit 2 (Q15428 whole entry): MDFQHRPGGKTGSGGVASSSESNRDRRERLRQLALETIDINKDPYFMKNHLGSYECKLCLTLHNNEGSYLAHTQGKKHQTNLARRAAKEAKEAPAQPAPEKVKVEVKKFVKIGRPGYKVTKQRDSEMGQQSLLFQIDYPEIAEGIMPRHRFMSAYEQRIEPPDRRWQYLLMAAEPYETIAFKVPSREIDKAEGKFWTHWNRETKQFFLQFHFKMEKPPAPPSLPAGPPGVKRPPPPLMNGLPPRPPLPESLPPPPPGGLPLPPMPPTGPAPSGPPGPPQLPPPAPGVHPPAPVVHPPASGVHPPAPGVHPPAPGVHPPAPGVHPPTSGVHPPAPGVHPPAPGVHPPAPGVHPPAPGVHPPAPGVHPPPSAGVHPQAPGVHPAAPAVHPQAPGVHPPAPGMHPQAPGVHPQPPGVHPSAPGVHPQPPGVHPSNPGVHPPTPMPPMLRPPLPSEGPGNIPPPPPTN

[6] = biological target: U6 snRNA-associated Sm-like protein LSm4 (UniProt Q9Y4Z0); experiment: as above
Sequence of U6 snRNA-associated Sm-like protein LSm4 (Q9Y4Z0 whole entry): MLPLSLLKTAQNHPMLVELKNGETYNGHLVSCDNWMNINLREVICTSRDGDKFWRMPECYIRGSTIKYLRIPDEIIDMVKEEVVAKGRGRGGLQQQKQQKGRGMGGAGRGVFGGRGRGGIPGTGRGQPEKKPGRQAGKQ

[7] = biological target: U6 snRNA-associated Sm-like protein LSm6 (UniProt P62312); experiment: as above
Sequence of U6 snRNA-associated Sm-like protein LSm6 (P62312 whole entry): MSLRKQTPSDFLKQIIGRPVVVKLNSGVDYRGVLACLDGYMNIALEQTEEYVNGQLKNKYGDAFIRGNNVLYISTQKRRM

[8] = biological target: WD repeat-containing protein 70 (UniProt Q9NW82); experiment: as above
Sequence of WD repeat-containing protein 70 (Q9NW82 whole entry, the tested form may be a part): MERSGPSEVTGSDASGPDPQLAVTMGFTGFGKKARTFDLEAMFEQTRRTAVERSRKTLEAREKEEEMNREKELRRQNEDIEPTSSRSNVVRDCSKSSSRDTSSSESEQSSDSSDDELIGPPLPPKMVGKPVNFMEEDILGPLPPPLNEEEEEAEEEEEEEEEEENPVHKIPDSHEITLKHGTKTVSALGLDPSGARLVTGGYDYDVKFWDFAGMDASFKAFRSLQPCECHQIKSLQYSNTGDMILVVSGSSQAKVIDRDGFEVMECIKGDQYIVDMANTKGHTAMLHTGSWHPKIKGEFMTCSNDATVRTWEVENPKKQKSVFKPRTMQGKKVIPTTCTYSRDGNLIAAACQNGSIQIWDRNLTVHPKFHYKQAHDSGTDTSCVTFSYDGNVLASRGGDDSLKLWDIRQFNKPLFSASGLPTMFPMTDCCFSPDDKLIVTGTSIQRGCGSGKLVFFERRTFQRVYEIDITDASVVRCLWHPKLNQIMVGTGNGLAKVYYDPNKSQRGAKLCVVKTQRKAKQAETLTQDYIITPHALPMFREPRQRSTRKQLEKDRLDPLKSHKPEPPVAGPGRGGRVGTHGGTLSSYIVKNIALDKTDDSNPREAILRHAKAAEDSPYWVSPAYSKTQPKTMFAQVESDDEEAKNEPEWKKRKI

[9] = biological target: WW domain-binding protein 4 (UniProt O75554); experiment: as above
Sequence of WW domain-binding protein 4 (O75554 whole entry, the tested form may be a part): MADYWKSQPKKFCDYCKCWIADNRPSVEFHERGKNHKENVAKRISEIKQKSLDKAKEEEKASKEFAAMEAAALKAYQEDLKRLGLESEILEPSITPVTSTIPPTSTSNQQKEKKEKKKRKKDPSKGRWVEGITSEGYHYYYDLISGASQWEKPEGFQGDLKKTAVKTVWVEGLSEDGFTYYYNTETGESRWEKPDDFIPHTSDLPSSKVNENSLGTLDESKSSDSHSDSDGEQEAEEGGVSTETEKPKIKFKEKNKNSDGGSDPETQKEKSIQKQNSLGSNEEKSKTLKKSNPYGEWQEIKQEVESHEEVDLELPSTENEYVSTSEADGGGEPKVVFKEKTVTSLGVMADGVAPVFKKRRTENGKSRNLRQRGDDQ

[10] = biological target: Zinc finger CCCH domain-containing protein 18 (UniProt Q86VM9); experiment: as above
Sequence of Zinc finger CCCH domain-containing protein 18 (Q86VM9 whole entry, the tested form may be a part): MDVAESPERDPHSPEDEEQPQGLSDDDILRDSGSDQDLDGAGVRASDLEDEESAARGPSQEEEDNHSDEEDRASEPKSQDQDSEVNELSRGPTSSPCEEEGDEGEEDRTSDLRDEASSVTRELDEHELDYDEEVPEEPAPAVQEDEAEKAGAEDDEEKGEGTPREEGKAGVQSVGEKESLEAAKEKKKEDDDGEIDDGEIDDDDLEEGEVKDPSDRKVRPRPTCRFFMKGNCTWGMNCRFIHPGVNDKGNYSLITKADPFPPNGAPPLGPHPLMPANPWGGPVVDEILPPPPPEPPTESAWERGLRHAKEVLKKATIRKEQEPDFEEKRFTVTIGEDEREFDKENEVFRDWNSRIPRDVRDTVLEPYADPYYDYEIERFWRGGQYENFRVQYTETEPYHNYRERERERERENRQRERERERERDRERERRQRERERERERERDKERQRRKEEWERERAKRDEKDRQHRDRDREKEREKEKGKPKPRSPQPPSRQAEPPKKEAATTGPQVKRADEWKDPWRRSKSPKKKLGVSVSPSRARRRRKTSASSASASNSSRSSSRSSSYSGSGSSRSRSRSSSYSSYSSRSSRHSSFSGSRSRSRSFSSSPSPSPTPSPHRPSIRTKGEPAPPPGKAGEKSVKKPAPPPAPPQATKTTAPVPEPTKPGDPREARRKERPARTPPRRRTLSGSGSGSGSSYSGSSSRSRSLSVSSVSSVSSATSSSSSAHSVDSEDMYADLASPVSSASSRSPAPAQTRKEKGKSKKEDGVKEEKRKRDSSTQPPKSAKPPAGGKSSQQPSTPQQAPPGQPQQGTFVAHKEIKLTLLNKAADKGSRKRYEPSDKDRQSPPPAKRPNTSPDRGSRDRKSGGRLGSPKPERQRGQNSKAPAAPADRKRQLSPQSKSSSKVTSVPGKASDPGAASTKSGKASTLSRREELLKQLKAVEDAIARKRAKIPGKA

[11] = biological target: Cell division cycle 5-like protein (UniProt Q99459); experiment: cross-link between two proteins; cross-linking mass spectrometry; other

Sequence of Cell division cycle 5-like protein (Q99459 whole entry): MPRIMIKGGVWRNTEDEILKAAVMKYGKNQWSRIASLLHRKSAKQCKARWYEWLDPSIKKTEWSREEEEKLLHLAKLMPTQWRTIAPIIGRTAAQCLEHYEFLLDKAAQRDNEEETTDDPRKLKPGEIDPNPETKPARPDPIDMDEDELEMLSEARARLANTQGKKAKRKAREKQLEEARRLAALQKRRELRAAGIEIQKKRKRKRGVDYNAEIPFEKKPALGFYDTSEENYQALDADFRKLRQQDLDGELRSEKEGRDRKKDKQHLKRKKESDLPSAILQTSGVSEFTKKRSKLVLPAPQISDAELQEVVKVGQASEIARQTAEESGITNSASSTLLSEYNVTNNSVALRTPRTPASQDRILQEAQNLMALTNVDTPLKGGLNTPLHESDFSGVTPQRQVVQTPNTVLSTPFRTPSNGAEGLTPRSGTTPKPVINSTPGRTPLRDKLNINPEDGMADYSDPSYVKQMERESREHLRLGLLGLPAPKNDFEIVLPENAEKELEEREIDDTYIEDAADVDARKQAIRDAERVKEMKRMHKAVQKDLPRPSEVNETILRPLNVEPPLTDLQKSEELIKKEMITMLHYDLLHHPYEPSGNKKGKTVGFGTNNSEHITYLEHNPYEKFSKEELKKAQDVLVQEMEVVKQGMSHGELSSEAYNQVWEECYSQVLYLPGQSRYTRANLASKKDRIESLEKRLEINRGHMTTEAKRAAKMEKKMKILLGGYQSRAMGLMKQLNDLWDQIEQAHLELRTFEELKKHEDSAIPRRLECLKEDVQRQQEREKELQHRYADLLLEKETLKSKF
Sequence of Peptidyl-prolyl cis-trans isomerase H, O43447 (O43447 whole entry): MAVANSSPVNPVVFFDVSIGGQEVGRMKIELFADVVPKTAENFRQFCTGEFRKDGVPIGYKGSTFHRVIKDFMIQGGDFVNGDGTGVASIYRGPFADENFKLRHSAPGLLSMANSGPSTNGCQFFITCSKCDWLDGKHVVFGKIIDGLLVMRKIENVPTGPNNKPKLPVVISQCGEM
Sequence of Nuclear cap-binding protein subunit 1 (Q09161 whole entry): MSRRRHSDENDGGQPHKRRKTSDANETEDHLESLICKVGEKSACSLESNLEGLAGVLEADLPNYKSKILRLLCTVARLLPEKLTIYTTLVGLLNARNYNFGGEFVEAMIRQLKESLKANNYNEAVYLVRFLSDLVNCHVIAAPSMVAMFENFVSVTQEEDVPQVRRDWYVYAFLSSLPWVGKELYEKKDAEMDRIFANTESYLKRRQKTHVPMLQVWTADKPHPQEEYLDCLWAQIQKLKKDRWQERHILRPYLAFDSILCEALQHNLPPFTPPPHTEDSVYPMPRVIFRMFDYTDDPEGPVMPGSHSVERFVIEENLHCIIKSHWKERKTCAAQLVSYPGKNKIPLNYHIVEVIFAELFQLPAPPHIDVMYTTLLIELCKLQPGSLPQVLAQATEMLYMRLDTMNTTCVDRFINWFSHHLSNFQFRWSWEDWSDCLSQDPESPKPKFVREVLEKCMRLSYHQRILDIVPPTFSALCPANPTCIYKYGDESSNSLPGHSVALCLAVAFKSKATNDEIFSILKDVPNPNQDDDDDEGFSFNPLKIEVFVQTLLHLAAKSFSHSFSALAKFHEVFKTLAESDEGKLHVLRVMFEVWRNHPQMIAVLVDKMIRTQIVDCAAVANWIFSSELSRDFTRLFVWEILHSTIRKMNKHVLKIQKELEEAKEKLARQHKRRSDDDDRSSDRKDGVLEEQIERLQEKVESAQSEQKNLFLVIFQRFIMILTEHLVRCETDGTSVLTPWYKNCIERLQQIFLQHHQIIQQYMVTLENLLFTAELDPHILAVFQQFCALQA

Nuclear cap-binding protein subunit 2, P52298
listed as a hit [1]: yes

U5 small nuclear ribonucleoprotein 40 kDa protein, Q96DI7
listed as a hit [2]: yes

Thioredoxin-like protein 4A, P83876
listed as a hit [3]: yes

U2 small nuclear ribonucleoprotein B'', P08579
listed as a hit [4]: yes

Splicing factor 3B subunit 4, Q15427
listed as a hit [5]: yes

U6 snRNA-associated Sm-like protein LSm7, Q9UK45
listed as a hit [6]: yes

U4/U6 small nuclear ribonucleoprotein Prp3, O43395
listed as a hit [7]: yes

Pre-mRNA-processing factor 17, O60508
listed as a hit [8]: yes

Peptidyl-prolyl cis-trans isomerase H, O43447
listed as a hit [9]: yes

Nuclear cap-binding protein subunit 1, Q09161
listed as a hit [10]: yes

U5 small nuclear ribonucleoprotein 200 kDa helicase, O75643
listed as a hit [11]: yes
